The results in this text go back to the supplement of paper PMC6555819.

The test concerns VDR:RXRa (NR concentration 270 nM, RXRa partner concentration 90 nM). Nature of the test: PBM binding z-score (relative to random genomic background probes); higher = stronger binding; sequences stand for … in GC…GCGATTGACAGCGTAGAATGAAGG
How it is done:
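Protein-binding microarray (Agilent 4x180K custom design, double-stranded 60-nt probes: 5' GC cap, 34-nt variable region, 24-nt constant primer region; full probe sequence given). Purified or IVT nuclear receptor:RXRα heterodimers (3:1 NR:RXRα, mostly 270:90 nM) or homodimers were incubated for 1 h in PBS with 2% milk and no ligand, then detected with Alexa488 antibodies. Fluorescence from o1-orientation probes (~5 replicates averaged) was converted to z-scores against 500 random hg19 background probes. Variable regions are seed direct-repeat (DR0–DR5) sites, all their single-nucleotide variants and half-site ablations.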
CGTCAAAGTTCGAGGTAACGTAACAGAAAGCAGC yielded a PBM binding z-score of 1.32.

On to TATACAGGGTCAAAGGCCCGAGTACGAATGTCGA, for which the PBM binding z-score worked out at 4.53.

As for CCAGACAGGTGAGAAGGTAATTCAGCCTCGATTA, the PBM binding z-score is -0.16.

For the sequence GCGACCGGGGCAAAGCAGGTTACCATAAGGTTGG, the PBM binding z-score worked out at 0.7.

The sequence ACAGACAGGTGAGTGAAGGTAACTCTGCTGGACG showed a PBM binding z-score of -0.344.

The sequence ATTCAAAGTTCACTAGGTAACGTAAGATTCAGCT yielded a PBM binding z-score of 3.43.

As for CAAACTAGGTCACCGGAAGGTCAAACTCCGCATG, the PBM binding z-score was found to be 6.17.

Take GGAACGAGGGCAAGTTGATAGTAGAGTTTGATGG: the PBM binding z-score was 1.34.

Sequence GCTAGTTGGTCAGCAAAAGGTCACACACCGGTCG displayed a PBM binding z-score of 4.13.

For the sequence ATCCAAAGGTCGACGAGGTGAGTATACACCGTTT, the PBM binding z-score was found to be 5.23.

The sequence CAAACTAGGTCACGAAATGTCAAAGTCGAATGAC gave a PBM binding z-score of 3.47.

The sequence TTACCAGGGTGAAGGTCGTTGATCCCTCTGTAGA gave a PBM binding z-score of 1.65.

As for AGAATGAGGTTATTATGATCAGGGAATTGCGGTC, the PBM binding z-score turned out to be 1.65.

GCAGACAGGTGAAACGAAGGTAACTCAGGGTGGC came in with a PBM binding z-score of -0.301.

In turn, TCTTGTAGATCATCAGGTTAAGAAAGCTGGCCAA returned a PBM binding z-score of 0.814.

Take CCGACAGGGGCAAAGGTTACCATACTCAGTACGA: the PBM binding z-score was determined as 2.6.

As for CGAACCAGGTCAAGGACAGTGAATCTCCGCACGC, the PBM binding z-score is 2.22.

GCTTGTAGATCAAGGTTAAGTAAGACTAAGCTAA: the PBM binding z-score was 0.257.

The sequence GATACAGGGTCCGCTAGAGGCCAGAGTATGGAAA showed a PBM binding z-score of -0.544.

Take ACAAACAGGTGATGAAGGTAACTCAGGCTATCAT: the PBM binding z-score was found to be 0.56.

As for CCTTACGGGTCACGAGGTTAGAGCACGACGAGCG, the PBM binding z-score amounted to 4.98.

With TAGCCTAGGTCAGGGGCCAGTATACCACGCGAAC, the PBM binding z-score was determined as 0.706.

ACTATTAGTTGACTTAGGGCAACGGATACGACGC came in with a PBM binding z-score of 0.248.

As to CCTCCAAGGTCAGAGAGGTCAGTGAATGCCGAGT, the PBM binding z-score worked out at 7.22.

The sequence CCGACTGGGGCCAGGTTACCATAACGCACAGCCA yielded a PBM binding z-score of -0.248.

As to CCTAGTTGGTCGGGAGGTCACACACCGGATATGA, the PBM binding z-score stood at 3.78.

Sequence TCTCGGAGGGCACGAAGGTCAGAGCTTTCCAGAG registered a PBM binding z-score of 5.15.

TCATATAGGTAAACAGGTCAAAGTCCGTAAGTTA showed a PBM binding z-score of 2.87.

In turn, AATACAGGGTCATGGTAGGCCAGAGTACGCACAG registered a PBM binding z-score of 4.95.

With CCGACTGGGGCATGAGGTTACCATAAGCCAGCCC, the PBM binding z-score is -0.146.

On to CGTCCAAGGTCATAGGAGGTCGGTGAAGACAGAT, for which the PBM binding z-score turned out to be 5.71.

On to CCTCACGGGTCAAGGTTATAGCACGGGTGGTACG, for which the PBM binding z-score was found to be 3.18.

CGAACTAGGTCATCCAGGGCAGTGAATACATTGA: the PBM binding z-score worked out at 5.26.

For CGTCAAAGTTCAAGGTAACGTCACAGAAAGCAGC, the PBM binding z-score stood at 3.96.

ATCGATAGGTCGAAGGTGAGTATACCCACCCGAA registered a PBM binding z-score of 0.776.

Sequence ACTATTAGTTAAGACGAGGGCAACCGATAGGTTG showed a PBM binding z-score of 0.464.

For the sequence TCGAGTAGGTTAGGGGCATTCTGAATGGCGTCGA, the PBM binding z-score is 0.242.

In the case of CGAACTAGGTCATTGACACGACAGTGAATAGTAA, the PBM binding z-score worked out at 2.01.

Take GCAGACAGGTGAAACGTAGGTAACTCAGGGTGGC: the PBM binding z-score is -0.315.

In the case of CCAGACAGGCGAAAGGTAACTCAGTCTGGTACGC, the PBM binding z-score was -0.255.
